This is an account of results in PubChem BioAssay AID449762 (Southern Research Specialized Biocontainment Screening …, 2010).

As usually defined, the inhibition is the drop in the measured response relative to a control, in per cent.

In all, about 330,000 compounds went through this assay and about 1,900 (0.58%) were called active. About 4% were inconclusive and are not listed. The list is a sample of the results. Results with a measured potency or affinity are listed apart. Values without a mark were called inactive. No stated cut-off is given here; in the data, inconclusive means inhibition above about 70% without an active follow-up result; inactive means below that.

The assay in a line: M. tuberculosis growth inhibition, HTS (AID 449762).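 Further: bacterial growth assessed after seven days of incubation.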 To be noted: M. tuberculosis H37Rv growth inhibition, 7H9 media; at 25 µM; active compounds read high.
With `O=C(O)c1cccc(N/N=C/c2ccc(OC(F)(F)F)cc2)c1`, the inhibition is 4.3%.
To `COc1ccc(Nc2cc(Nc3cccc(OC)c3)ncn2)cc1` belongs 0.6%.
To `Cc1nc2scc(-c3ccc(Cl)cc3)c2c(=O)n1N` belongs -5.38%; to `Cc1nc2scc(-c3ccc(C(C)C)cc3)c2c(=O)n1N`, 6.8%; to `C1=Nc2ccccc2CN1c1ccccc1`, -10.9%.
To `CCOc1ccc(N2C(=O)CCC2=O)cc1` belongs -7.32%; to `CCCc1cc(N2CCC(C(N)=O)CC2)nc(-c2ccccc2)n1`, 5.28%; to `COc1ccc(/C=N/n2c(N)nc3ccccc32)cc1OC`, 4.73%.
Turning to `Nc1nc2ccccc2n1/N=C/c1cccnc1`, the inhibition is -4.9%.
Regarding `Cc1ccc(C(=O)Nc2nc(C(C)(C)C)cs2)s1`, the inhibition is 56.8%.
To `Clc1ccc2nc(-c3ccncc3)cc(-c3ccccc3)c2c1` belongs 3.77%; to `Cc1ccc2nc(-c3ccc(NS(C)(=O)=O)cc3)cc(-c3ccccc3)c2c1`, 0.07%.
In the case of `COc1ccc(S(=O)(=O)N2CCN(C(=O)c3ccco3)CC2)cc1C(C)(C)C`, the inhibition is -13.2%.
To `Cc1cccc(Sc2ccc([N+](=O)[O-])cc2[N+](=O)[O-])n1` belongs 19.9%.
To `Cc1cc(C)nc(Sc2ccc([N+](=O)[O-])cc2[N+](=O)[O-])n1` belongs 0.29%.
To `C/C(=C\C(=O)c1ccc(C)o1)Nc1ccc(C(=O)O)cc1C` belongs -5.52%; to `COc1ccc(OC)c(N/C(C)=C/C(=O)c2ccc(C)o2)c1`, 5.43%.
In the case of `Cc1ccn2c(-c3csc(NCc4ccco4)n3)c(C)nc2c1`, the inhibition is 7.31%.
For the molecule `Cc1nc2sccn2c1-c1csc(NCc2ccccc2)n1`, the inhibition is 54.7%.
For `O=C(COC(=O)CCN1C(=O)c2ccccc2C1=O)Nc1ccccc1[N+](=O)[O-]`, the inhibition is -0.89%.
To `O=C(Nc1ccccc1)C1C2/C=C\CCCCC21` (centres undefined) belongs 5.24%; to `Cc1ccc(NC(=O)C2C3/C=C\CCCCC32)cc1` (centres undefined), -6.56%; to `Cc1cc(F)ccc1S(=O)(=O)N1CCCOC1CNC(=O)C(=O)NC1CCCCC1` (centres undefined), -6.82%.
Take `CCOC(=O)N1CCN(c2c(NCCCN3CCCCCC3)c(=O)c2=O)CC1`: the inhibition was 1.01%.
To `CCOC(=O)/C(=N/Nc1ccccc1OC)N1CCCc2ccccc21` belongs 0.45%.
To `CCOC(=O)/C(=N/Nc1ccccc1)N1CCCc2ccccc21` belongs 0.18%.
Consider `Cc1ccc(S(=O)(=O)Cc2sc3ccccc3[n+]2C)cc1`, for which the inhibition was -1.05%.
To `COc1ccc(NC(=O)C(CC(=O)O)Cc2ccccc2)cc1` (centres undefined) belongs -9.83%; to `Cc1ccc(SCCNC(=O)/C=C/c2ccc(Cl)cc2)cc1`, -7.24%; to `CC(=O)c1ccc(-c2ccc(/C=C(/Sc3n[nH]c(C)n3)C(=O)O)o2)cc1`, -2.81%.
To `Cc1nc(S/C(=C/c2ccc(-c3ccc(C(=O)O)cc3)o2)C(=O)O)n[nH]1` belongs -0.51%; to `CCCN1CCN(C(=O)c2ccc(CS(=O)c3ccc(Cl)cc3)o2)CC1` (centres undefined), -5.84%.
To `Cc1ccc(C(=O)N(c2ccccn2)C(C)c2ccco2)cc1C` (centres undefined) belongs 6.78%; to `Cc1ccc(Nc2nc(CSc3n[nH]c(N)n3)cs2)cc1`, 0.79%.
On to `c1ccc(-c2nc(CSc3nnc(-c4cccs4)o3)cs2)cc1`, for which the inhibition was 3.49%.
In the case of `CCc1ccc(NC(=O)C(NS(=O)(=O)c2ccc3c(c2)CCN3C(C)=O)C(C)C)cc1` (centres undefined), the inhibition was 0.33%.
Consider `CCN(CC)c1nc(Nc2ccc([N+](=O)[O-])cc2)nc(N(CC)CC)n1`, for which the inhibition is 6%.
To `Cc1ccc(Nc2nc(N)c3ccccc3n2)cc1Cl` belongs 11.2%; to `Cc1ccc(NC(=O)c2ccsc2)cc1NS(C)(=O)=O`, -6.89%; to `C=CCc1c(C)nc(C)nc1N/N=C/c1ccc([N+](=O)[O-])cc1`, -6.42%.
To `CN1CCN(C(=O)CCn2c(=O)c3cccn3c3cccnc32)CC1` belongs 6.95%; to `O=C(Cn1c(=O)c2cccn2c2cccnc21)N1CCN(c2ccc(Cl)cc2)CC1`, 0.96%.
To `Cc1cc2nc(C3CCN(Cc4nnnn4Cc4ccccc4)CC3)[nH]c2cc1C` belongs 34%.
Turning to `Cc1ccc(CN2CCC(c3nc4ccc(Cl)cc4[nH]3)CC2)cc1`, the inhibition is 2.51%.
As for `CC(=O)Nc1ccc(SCC(=O)Nc2sccc2C#N)cc1`, the inhibition was -2.99%.
To `O=C(OCC(=O)c1c[nH]c2ccccc12)c1cncc(Br)c1` belongs -0.17%; to `O=C(OCC(=O)c1c[nH]c2ccccc12)c1ccc(Br)o1`, 5.56%; to `CCOC(=O)c1c(NC(=O)c2ccccc2C(=O)O)sc2c1CCCC2`, -6.92%.
To `CCOC(=O)c1c(NC(=O)c2ccccc2C(=O)O)sc2c1CCC2` belongs -2.86%.
To `CCN1CCN(CC(O)COc2ccc(C)c(C)c2)CC1` (centres undefined) belongs 4.44%; to `COC(=O)c1sccc1NC(=O)c1ccccc1C(=O)O`, 1.76%.
`CCn1nc(NC(=O)c2ccncc2)c2cc3ccccc3nc21`: the inhibition is 2.23%.
To `CCn1nc(NC(=O)c2ccncc2)c2cc3ccc(C)cc3nc21` belongs 4.05%; to `O=C(Nc1ccccc1C(=O)O)c1cc(S(=O)(=O)N2CCCCC2)c(Cl)cc1Cl`, -1.16%; to `CCn1c2ccc(CC(=O)O)cc2c2cc(CC(=O)O)ccc21`, -11.4%.
For `COc1ccc(NC(=O)CN2CCN(CC(=O)Nc3ccccc3F)CC2)c(OC)c1`, the inhibition is -3.25%.
To `Cc1ccc(NC(=O)c2nc[nH]c2C(=O)NCCCNC(=O)c2[nH]cnc2C(=O)Nc2ccc(C)cc2)cc1` belongs 5.52%.
For the molecule `Cc1ccc(Nc2ccc(-n3ccnc3)nn2)cc1C`, the inhibition is -0.37%.
To `c1ccc(Nc2ccc(-n3ccnc3)nn2)cc1` belongs -2%; to `COCc1cc(=O)[nH]c(/N=C(\N)Nc2ccc(C)cc2)n1`, -14.4%; to `Cc1nn(C)c(C)c1Nc1ccc(N2C(=O)C3C4C=CC(C4)C3C2=O)cc1[N+](=O)[O-]` (centres undefined), 10.1%.
With `CCCn1nnnc1SCC(=O)N1C(C)CCCC1C` (centres undefined), the inhibition was 5.01%.
To `COc1ccc(C(OCC(O)CNCCc2ccccc2)c2ccc(OC)cc2)cc1` (centres undefined) belongs 19.9%.
For `COc1ccccc1COCC(O)CNCCc1ccc(C(F)(F)F)cc1` (centres undefined), the inhibition was 1.34%.
To `O=C(O)CCn1nnc(-c2ccccc2)n1` belongs -0.81%; to `COc1ccc(OCC(=O)N(Cc2ccco2)C2CCS(=O)(=O)C2)cc1` (centres undefined), 3.83%; to `Cc1ccc(S(=O)(=O)N2CCCCC2)cc1NC(=O)C1CCC1`, 0.72%.
To `Cc1ccc(-c2nc3ccccc3c(=O)o2)cc1` belongs 12.5%.
In the case of `Cc1ccc(-c2nc3ccsc3c(=O)[nH]2)cc1`, the inhibition is 5.58%.
Consider `C=CCN1C(=O)/C(=C/c2cccs2)S/C1=N\S(=O)(=O)c1ccc(F)cc1`, for which the inhibition was 0.38%.
To `COc1ccc(NC(=O)CCNC(=O)C2CCN(S(=O)(=O)c3ccc(OC)cc3)CC2)cc1` belongs 10.1%; to `CC(C)(C)OC(=O)COc1cc(O)c2c(=O)cc(-c3ccccc3)oc2c1`, 39.4%.
To `O=C(COc1cc(O)c2c(=O)cc(-c3ccccc3)oc2c1)c1ccccc1` belongs -3.97%; to `CSc1nnc(-c2cc(Br)ccc2N=Cc2c(C)[nH]n(-c3ccccc3)c2=O)c(=O)[nH]1`, 4.16%; to `O=[N+]([O-])c1c(Nc2ccccc2O)cc(N2CCOCC2)c2nonc12`, 0.81%.
To `CCOC(=O)C1CCCN(S(=O)(=O)c2ccc(-c3cc(C)no3)s2)C1` (centres undefined) belongs 3.93%.
On to `CCO[C@@H]1OC(C(=O)NCc2nc3ccccc3[nH]2)=C[C@H](c2ccccc2)[C@H]1CCCO`, for which the inhibition is 10.6%.
To `CCO[C@H]1OC(C(=O)NCc2nc3ccccc3[nH]2)=C[C@@H](c2ccccc2)[C@@H]1CCCO` belongs -4.83%; to `O=C(CSc1nc2ccccc2nc1N1CCCCC1)N1CCN(c2ccccc2)CC1`, -7.86%; to `Cc1ccc(C)n1CCN1CCN(C(=O)CSc2nc3ccccc3nc2N2CCOCC2)CC1`, 5.46%.
To `COc1ccc2[nH]c(=O)c(CN(CC3CCCO3)S(=O)(=O)c3ccccc3)cc2c1` (centres undefined) belongs 2.57%; to `Cc1ccccc1OCC(=O)NNC(=O)C1CCCCC1C(=O)O` (centres undefined), 2.25%.
To `Cc1cccc(N(C(=O)c2nsc(Cl)c2Cl)C(C(=O)NC2CCCC2)c2ccc(O)cc2)c1` (centres undefined) belongs -12.7%; to `Cc1ccc(C)c(N(C(=O)c2nsc(Cl)c2Cl)C(C(=O)NC2CCCC2)c2ccc(O)cc2)c1` (centres undefined), -2.81%.
For the molecule `C=CCc1c(C)nn(CC(=O)O)c1-c1ccccc1`, the inhibition was -6.59%.
To `COc1ccc(S(=O)(=O)N2CCC(C(=O)NC(c3nc4ccccc4[nH]3)C(C)C)CC2)cc1` (centres undefined) belongs -6.28%.
To `O=C(Nc1cc(S(=O)(=O)N2CCOCC2)ccc1N1CCCC1)C1COc2ccccc2O1` (centres undefined) belongs -4.41%; to `COC(=O)/C(=C1/Oc2ccc(C)cc2S1)C(F)(F)F`, 4.4%.
Turning to `COC(=O)/C(=C1/Oc2ccc(C(C)(C)C)cc2S1)C(F)(F)F`, the inhibition was -1.9%.
To `O=S(=O)(c1ccc(Cl)c(NC(=S)Nc2cccc(O)c2)c1)N1CCOCC1` belongs 1.85%.
To `CC12CCC(=O)N1C(C(=O)N1CCN(S(=O)(=O)c3cccc(C(F)(F)F)c3)CC1)CS2` (centres undefined) belongs 2.29%.
To `O=C(Nc1nc2ccc(Cl)cc2s1)C1CC1` belongs 7.91%; to `CC1CC1C(=O)Nc1nc2ccc(Cl)cc2s1` (centres undefined), 16.9%; to `O=C(Cc1nnc(NC(=O)Nc2ccc(F)cc2)s1)NCc1ccccc1`, -2.08%.
